Experimental findings from ChEMBL document CHEMBL1961873, “Compounds: GSK PKIS; Assays: Nanosyn kinase panel” (2012) are described below.

For test [1], the target named is Protein kinase C gamma type (Homo sapiens) (UniProt P05129). The conditions noted are these: at 1 µM.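 Note: each value is an averaged percent inhibition of the enzyme.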
The target in test [2] is T1, Protein kinase C iota type (Homo sapiens) (UniProt P41743).
T1 sequence (whole entry): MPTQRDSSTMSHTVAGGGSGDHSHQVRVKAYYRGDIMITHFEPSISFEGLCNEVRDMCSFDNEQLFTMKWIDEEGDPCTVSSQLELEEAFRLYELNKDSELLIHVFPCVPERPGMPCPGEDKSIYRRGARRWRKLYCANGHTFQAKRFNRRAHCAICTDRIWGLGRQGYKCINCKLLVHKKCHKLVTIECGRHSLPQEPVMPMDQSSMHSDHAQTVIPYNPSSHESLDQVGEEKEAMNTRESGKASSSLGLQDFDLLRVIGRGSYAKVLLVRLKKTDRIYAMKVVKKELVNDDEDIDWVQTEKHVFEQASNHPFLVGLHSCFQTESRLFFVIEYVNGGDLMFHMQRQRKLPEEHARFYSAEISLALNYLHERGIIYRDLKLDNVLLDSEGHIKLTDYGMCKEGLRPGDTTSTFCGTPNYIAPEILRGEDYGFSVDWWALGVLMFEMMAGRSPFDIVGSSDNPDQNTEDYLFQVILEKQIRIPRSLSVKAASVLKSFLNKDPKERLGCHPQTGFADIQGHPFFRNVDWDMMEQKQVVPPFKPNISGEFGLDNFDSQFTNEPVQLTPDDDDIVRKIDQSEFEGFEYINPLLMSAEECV
The conditions noted are these: at 0.1 µM.

Test [3] deals with T1, Protein kinase C iota type (Homo sapiens). The conditions noted are these: at 1 µM.
Test [4] has as its target Protein kinase C theta type (Homo sapiens) (UniProt Q04759). The note with it: at 0.1 µM.
For test [5] the target is unchanged. The conditions noted are these: at 1 µM.
Test [6] concerns the target Protein kinase C beta type (Homo sapiens) (UniProt P05771). The note with it: at 0.1 µM.
Test [7] shares this target. The note with it: at 1 µM.
The target in test [8] is T2, Serine/threonine-protein kinase D1 (Homo sapiens) (UniProt Q15139).
T2 sequence (whole entry): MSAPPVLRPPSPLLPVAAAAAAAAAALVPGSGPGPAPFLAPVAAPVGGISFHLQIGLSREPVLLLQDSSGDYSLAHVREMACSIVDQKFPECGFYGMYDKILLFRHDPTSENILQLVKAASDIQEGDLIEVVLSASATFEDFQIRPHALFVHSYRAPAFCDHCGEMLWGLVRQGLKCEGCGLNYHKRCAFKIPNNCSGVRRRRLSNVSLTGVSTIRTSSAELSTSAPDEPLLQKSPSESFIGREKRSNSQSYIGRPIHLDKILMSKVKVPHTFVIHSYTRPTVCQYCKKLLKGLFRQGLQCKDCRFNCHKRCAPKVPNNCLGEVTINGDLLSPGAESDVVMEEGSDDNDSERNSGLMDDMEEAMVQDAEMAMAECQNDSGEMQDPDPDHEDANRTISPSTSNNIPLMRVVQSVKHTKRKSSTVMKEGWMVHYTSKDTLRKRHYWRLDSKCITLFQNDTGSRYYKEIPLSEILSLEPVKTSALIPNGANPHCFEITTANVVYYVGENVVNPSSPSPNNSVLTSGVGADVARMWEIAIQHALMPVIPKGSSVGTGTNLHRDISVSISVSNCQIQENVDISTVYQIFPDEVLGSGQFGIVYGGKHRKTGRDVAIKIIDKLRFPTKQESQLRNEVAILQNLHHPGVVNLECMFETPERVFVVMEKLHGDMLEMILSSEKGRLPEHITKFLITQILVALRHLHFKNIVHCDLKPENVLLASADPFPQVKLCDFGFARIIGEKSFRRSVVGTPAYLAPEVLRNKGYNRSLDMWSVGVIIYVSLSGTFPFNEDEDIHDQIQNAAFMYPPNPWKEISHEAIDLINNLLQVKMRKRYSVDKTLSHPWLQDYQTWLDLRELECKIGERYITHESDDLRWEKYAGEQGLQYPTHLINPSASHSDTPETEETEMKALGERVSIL
The note with it: at 0.1 µM.

For test [9], the target named is T2, Serine/threonine-protein kinase D1 (Homo sapiens). The conditions noted are these: at 1 µM.
For test [10], the target named is T3, Serine/threonine-protein kinase D2 (Homo sapiens) (UniProt Q9BZL6).
T3 sequence (whole entry): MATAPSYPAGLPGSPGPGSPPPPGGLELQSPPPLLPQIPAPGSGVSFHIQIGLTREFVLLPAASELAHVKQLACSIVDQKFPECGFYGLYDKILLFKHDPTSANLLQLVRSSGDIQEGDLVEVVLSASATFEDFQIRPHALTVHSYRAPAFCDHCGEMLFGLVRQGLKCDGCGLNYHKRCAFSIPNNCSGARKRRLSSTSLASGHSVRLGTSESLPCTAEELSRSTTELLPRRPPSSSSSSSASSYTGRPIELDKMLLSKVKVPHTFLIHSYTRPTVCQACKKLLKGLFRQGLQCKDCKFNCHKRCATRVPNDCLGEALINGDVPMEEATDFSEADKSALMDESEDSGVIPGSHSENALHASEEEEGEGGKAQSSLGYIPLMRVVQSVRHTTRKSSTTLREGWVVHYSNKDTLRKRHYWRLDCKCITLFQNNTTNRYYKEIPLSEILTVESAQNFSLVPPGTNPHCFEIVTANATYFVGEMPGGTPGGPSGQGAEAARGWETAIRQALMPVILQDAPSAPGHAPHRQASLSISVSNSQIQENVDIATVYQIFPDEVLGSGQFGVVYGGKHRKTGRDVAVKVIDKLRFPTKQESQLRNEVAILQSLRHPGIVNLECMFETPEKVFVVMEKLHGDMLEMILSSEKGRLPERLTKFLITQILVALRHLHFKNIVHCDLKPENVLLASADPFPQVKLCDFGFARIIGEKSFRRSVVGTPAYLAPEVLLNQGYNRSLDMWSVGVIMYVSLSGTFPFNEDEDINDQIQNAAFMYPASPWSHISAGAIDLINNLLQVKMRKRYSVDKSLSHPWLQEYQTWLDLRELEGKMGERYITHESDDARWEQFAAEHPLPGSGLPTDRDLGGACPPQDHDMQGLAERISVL
The conditions noted are these: at 0.1 µM.

Test [11] deals with T3, Serine/threonine-protein kinase D2 (Homo sapiens). The conditions noted are these: at 1 µM.
Test [12] addresses T4, Serine/threonine-protein kinase D3 (Homo sapiens) (UniProt O94806).
T4 sequence (whole entry): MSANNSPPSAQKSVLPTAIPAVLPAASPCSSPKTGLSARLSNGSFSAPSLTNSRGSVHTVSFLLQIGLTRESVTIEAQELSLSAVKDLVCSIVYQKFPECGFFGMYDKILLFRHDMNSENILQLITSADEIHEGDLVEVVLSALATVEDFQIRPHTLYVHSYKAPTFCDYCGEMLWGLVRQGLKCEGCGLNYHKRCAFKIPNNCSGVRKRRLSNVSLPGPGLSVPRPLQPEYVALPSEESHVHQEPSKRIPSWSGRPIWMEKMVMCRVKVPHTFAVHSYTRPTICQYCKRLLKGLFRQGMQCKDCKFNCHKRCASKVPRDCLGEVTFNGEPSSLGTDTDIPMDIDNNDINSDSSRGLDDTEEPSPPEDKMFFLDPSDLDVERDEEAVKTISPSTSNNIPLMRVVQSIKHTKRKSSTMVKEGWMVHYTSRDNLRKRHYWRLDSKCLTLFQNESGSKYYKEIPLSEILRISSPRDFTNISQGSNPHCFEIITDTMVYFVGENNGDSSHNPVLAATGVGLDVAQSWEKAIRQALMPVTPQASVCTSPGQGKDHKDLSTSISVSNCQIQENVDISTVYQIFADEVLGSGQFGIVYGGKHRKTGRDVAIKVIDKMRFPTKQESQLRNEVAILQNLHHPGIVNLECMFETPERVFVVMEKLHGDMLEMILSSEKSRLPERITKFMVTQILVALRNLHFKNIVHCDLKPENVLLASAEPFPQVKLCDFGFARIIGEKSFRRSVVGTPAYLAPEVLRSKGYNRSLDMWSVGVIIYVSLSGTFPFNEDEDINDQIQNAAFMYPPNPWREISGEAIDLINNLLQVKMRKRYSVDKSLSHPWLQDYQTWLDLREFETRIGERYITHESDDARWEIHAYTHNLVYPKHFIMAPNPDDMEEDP
The note with it: at 0.1 µM.

Test [13] has as its target T4, Serine/threonine-protein kinase D3 (Homo sapiens). The note with it: at 1 µM.
Test [14] concerns the target T5, cGMP-dependent protein kinase 1 (Homo sapiens) (UniProt Q13976).
T5 sequence (whole entry): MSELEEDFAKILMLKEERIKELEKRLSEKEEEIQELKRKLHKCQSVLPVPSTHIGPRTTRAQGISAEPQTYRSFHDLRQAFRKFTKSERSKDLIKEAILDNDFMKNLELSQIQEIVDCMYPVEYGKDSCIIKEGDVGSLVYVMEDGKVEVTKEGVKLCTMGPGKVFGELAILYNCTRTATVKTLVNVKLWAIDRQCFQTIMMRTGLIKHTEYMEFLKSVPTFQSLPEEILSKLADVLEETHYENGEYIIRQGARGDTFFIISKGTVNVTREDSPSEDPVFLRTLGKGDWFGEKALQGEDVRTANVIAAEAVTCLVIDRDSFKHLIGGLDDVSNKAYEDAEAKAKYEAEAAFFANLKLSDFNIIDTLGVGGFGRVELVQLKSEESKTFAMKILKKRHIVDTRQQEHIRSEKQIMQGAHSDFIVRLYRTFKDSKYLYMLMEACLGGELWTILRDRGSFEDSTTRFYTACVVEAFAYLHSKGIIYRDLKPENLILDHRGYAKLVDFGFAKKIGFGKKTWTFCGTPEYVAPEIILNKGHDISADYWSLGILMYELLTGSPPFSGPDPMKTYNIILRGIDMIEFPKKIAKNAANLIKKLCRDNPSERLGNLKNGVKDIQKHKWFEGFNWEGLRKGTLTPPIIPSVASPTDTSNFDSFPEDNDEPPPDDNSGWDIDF
The conditions noted are these: at 0.1 µM.

Test [15] has as its target T5, cGMP-dependent protein kinase 1 (Homo sapiens). The conditions noted are these: at 1 µM.
Test [16] concerns the target T6, cGMP-dependent protein kinase 2 (Homo sapiens) (UniProt Q13237).
T6 sequence (whole entry): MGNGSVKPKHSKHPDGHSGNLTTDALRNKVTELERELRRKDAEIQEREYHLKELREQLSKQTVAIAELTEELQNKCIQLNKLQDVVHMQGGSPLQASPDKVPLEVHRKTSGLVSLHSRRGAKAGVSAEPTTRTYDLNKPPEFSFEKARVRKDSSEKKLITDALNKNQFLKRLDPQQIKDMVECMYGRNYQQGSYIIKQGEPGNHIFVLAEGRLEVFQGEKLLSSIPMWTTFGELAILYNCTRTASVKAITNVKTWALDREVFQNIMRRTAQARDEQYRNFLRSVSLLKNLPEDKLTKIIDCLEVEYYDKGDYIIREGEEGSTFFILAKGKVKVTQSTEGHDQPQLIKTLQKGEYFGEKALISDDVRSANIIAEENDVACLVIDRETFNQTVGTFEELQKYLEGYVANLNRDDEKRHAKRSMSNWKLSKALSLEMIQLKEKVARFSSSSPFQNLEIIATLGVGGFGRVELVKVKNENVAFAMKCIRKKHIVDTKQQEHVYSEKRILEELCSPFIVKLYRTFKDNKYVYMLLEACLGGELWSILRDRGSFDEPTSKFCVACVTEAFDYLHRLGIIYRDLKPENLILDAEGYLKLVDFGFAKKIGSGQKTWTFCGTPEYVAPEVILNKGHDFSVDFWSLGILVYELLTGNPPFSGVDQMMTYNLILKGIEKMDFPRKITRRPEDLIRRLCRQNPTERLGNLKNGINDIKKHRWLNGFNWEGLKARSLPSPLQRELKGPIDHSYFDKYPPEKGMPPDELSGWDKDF
The conditions noted are these: at 0.1 µM.

For test [17], the target named is T6, cGMP-dependent protein kinase 2 (Homo sapiens). The note with it: at 1 µM.
The target of test [18] is T7, cAMP-dependent protein kinase catalytic subunit PRKX (Homo sapiens) (UniProt P51817).
T7 sequence (whole entry): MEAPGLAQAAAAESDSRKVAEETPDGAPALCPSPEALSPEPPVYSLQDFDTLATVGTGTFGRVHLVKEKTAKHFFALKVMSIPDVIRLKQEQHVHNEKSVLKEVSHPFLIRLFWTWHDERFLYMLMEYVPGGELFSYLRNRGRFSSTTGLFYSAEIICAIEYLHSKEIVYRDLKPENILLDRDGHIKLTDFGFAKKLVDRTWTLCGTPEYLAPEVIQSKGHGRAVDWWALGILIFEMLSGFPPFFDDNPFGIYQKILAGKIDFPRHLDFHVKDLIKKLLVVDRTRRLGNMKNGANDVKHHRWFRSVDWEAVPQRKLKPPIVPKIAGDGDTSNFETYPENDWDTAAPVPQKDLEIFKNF
The conditions noted are these: at 0.1 µM.

For test [19], the target named is T7, cAMP-dependent protein kinase catalytic subunit PRKX (Homo sapiens). The note with it: at 1 µM.
Test [20] addresses Rho-associated protein kinase 1 (Homo sapiens) (UniProt Q13464). The note with it: at 0.1 µM.

Chain of Protein kinase C theta type (Homo sapiens) (Q04759 whole entry, looked up): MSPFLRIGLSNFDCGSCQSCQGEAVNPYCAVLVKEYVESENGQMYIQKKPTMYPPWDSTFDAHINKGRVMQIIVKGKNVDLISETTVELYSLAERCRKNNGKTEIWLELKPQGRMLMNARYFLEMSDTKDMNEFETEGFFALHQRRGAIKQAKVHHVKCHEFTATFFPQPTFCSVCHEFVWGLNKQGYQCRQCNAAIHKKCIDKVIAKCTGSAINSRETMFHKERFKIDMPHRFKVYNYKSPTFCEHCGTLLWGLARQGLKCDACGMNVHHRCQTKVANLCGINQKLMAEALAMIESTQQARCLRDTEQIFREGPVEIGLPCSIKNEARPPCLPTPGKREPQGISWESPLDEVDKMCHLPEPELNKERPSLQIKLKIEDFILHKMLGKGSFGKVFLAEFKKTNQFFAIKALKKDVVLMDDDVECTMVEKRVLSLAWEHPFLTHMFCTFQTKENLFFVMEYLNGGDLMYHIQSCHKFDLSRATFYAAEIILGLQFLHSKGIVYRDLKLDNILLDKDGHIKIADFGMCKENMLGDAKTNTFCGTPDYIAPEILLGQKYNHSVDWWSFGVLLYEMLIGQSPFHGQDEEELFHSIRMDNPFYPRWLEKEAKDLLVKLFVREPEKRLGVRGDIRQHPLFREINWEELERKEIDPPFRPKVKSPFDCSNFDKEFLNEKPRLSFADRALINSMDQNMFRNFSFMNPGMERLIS
Chain of Protein kinase C beta type (Homo sapiens) (P05771 2-671 limits assumed): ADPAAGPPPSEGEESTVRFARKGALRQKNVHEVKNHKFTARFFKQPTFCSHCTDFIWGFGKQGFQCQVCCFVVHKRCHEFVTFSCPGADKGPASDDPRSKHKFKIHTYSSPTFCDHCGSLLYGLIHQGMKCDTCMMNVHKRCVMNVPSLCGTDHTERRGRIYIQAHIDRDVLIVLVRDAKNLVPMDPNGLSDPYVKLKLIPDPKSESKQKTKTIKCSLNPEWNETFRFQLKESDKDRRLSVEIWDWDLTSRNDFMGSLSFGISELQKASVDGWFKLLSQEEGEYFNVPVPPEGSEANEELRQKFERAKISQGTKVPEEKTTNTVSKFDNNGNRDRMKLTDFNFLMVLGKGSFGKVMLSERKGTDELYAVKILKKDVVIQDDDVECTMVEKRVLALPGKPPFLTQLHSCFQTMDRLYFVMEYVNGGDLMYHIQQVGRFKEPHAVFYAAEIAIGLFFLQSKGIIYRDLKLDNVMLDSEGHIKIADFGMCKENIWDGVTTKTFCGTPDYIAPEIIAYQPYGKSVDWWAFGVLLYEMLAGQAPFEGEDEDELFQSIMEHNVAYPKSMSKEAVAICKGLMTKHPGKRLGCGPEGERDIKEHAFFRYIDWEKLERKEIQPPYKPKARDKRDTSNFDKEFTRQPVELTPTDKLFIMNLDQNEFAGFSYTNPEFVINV
Chain of Rho-associated protein kinase 1 (Homo sapiens) (Q13464 2-1354 limits assumed): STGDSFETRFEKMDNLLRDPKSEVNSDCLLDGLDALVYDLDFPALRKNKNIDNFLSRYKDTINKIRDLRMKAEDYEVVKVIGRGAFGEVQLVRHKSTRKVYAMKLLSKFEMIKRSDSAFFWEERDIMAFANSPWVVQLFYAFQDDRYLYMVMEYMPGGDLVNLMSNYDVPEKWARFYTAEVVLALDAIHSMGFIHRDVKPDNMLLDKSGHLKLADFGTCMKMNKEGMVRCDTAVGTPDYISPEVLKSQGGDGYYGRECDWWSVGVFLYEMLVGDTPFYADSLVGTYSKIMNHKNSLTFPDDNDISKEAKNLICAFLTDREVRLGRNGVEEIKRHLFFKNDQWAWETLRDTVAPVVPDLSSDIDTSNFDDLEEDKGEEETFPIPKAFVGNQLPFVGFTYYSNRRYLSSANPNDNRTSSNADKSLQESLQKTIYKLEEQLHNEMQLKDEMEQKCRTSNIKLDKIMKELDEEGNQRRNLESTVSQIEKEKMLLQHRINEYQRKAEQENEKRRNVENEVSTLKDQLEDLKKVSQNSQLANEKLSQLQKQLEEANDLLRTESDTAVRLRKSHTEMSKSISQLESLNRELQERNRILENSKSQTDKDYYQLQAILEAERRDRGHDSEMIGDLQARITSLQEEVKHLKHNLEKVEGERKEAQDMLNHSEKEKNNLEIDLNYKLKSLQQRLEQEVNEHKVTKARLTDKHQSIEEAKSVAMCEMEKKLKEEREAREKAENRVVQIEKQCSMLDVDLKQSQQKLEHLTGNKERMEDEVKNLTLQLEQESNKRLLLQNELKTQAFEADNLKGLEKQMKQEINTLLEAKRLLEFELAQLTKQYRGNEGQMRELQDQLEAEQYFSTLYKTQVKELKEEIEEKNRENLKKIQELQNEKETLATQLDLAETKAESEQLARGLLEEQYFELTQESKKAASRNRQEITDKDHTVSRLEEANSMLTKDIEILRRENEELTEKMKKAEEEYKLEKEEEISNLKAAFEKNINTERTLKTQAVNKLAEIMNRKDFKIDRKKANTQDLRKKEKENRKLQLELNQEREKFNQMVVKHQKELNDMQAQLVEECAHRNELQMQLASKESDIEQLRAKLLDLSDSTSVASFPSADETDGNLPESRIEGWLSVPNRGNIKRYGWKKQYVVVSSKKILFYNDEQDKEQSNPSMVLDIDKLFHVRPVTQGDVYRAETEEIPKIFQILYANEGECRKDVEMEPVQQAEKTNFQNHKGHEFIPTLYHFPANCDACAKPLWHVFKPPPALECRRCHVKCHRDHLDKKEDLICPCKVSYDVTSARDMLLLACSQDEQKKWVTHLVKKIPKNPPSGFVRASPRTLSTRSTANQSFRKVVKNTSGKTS

Take `COc1ccc2cc(-c3c(-c4ccncc4)nc(-c4ccc(S(C)(=O)=O)cc4C)n3C)ccc2c1`: the inhibition was found to be 7.85% in [1]; 3.93% in test [2]; 3.45% in [3]; 2.19% in test [4]; 5.03% in [5]; 3.45% in [6]. For the same compound, the inhibition was 9.63% in test [7]; 4.08% in [8]; 4.53% in [9]; 4.88% in test [10]; 4.27% in test [11]; 3.99% in test [12]. Besides, the inhibition in test [13] came out at 4.2%; in [14], 5.14%; in [15], 8.86%; in test [16], 5.61%; in [17] it was 6.44%; in [18], 5.93%. For the same compound, the inhibition in test [19] is 12.1%; in [20] it was 8.02%.

Consider `CCc1nccc2c1nc(-c1nonc1N)n2CC`, for which the inhibition in [1] is -2.73%; in [2], -0.45%; in test [3] it was 1.45%; in test [4], -0.41%; in [5], 0.94%; in [6], 0.5%. The inhibition in [7] is 1.81%; in [8], 1.12%; in [9] it was 2.3%; in test [10], 1.51%; in test [11] it was 3.17%; in test [12] it was 1.43%. Further, the inhibition in test [13] was 2.71%; in test [14], 0.88%; in test [15], 7.44%; in [16], 2.5%; in test [17], 21.1%; in [18], -0.13%. Besides, the inhibition in test [19] was -0.42%; in test [20] it was 1.09%.

As a reminder, the inhibition is the change of the read-out against control, counted positive when it falls.
